Consider eight compounds from article PMC5540273 (PLoS ONE, 2017).

Some test systems named below: FYN; GAK; GRK1; GRK4; GRK7; GSK3A; GSK3B; HCK; HIPK1; HIPK2; HIPK3; HIPK4; HPK1; HUNK; ICK; IGF1R.
Conditions in all cases: concentration: 1 μM,replicates: in singlicate; n = 1
The next assay has as its system T1, GCN2(Kin.Dom.2,S808G).
T1 construct: gene EIF2AK4

A further assay concerns T2, GRK2.
T2 construct: gene ADRBK1

The next assay has as its system T3, GRK3.
T3 construct: gene ADRBK2

The test system of the next assay is T4, HASPIN.
T4 construct: gene GSG2
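Also: KINOMEscan kinase panel screen.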

For the compound `Cc1ccc2c(-c3ccnc(Nc4ccc(C(F)(F)F)cc4)n3)cnn2n1` [GW819776], the “%Inh” value with FYN came out at 9%; in the assay with GAK, 0%; with GCN2(Kin.Dom.2,S808G), 3%; in the assay on GRK1 it was 28%; in the assay on GRK2, 0%; in the assay with GRK3, 3%. Further, the “%Inh” value with GRK4 came to 21%; in the assay with GRK7 it was 0%; in the assay with GSK3A, 74%; with GSK3B, 36%; in the assay with HASPIN, 12%; in the assay on HCK, 30%. For the same compound, the “%Inh” value is 89% with HIPK1; 80% in the assay with HIPK2; 79% in the assay on HIPK3; 43% in the assay with HIPK4; 0% in the assay with HPK1; 0% in the assay on HUNK. Also, the “%Inh” value was determined as 66% in the assay with ICK and 7% in the assay with IGF1R.

Take `O=C(NCC1CC1)c1ccc(-c2cc(C(=O)NC3CC3)ccc2F)cc1` [GW810445]: the “%Inh” value in the assay on FYN amounted to 0%; with GAK, 0%; in the assay with GCN2(Kin.Dom.2,S808G), 0%; in the assay on GRK1 it was 1%; in the assay on GRK2, 19%; in the assay on GRK3, 0%. The “%Inh” value worked out at 0% with GRK4; 0% in the assay on GRK7; 0% in the assay on GSK3A; 0% in the assay on GSK3B; 2% with HASPIN; 10% in the assay with HCK. For the same compound, the “%Inh” value is reported as 0% in the assay with HIPK1; 0% in the assay with HIPK2; 0% in the assay with HIPK3; 12% in the assay on HIPK4; 0% with HPK1; 56% in the assay on HUNK. For the same compound, the “%Inh” value with ICK and with IGF1R was 0% each time.

With `CSc1nccc(-c2c(-c3ccc(F)cc3)ncn2CCCN2CCOCC2)n1.Cl` [SB-217146], the “%Inh” value with FYN amounted to 0%; in the assay with GAK, 6%; with GCN2(Kin.Dom.2,S808G), 0%; with GRK1, 45%; in the assay on GRK2 it was 0%; in the assay on GRK3 it was 11%. Moreover, the “%Inh” value in the assay on GRK4 turned out to be 10%; in the assay on GRK7, 0%; with GSK3A, 0%; in the assay on GSK3B, 18%; in the assay on HASPIN, 0%; with HCK it was 14%. Besides, the “%Inh” value came to 40% in the assay with HIPK1; 0% in the assay with HIPK2; 8% in the assay on HIPK3; 0% in the assay on HIPK4; 0% in the assay on HPK1; 13% in the assay with HUNK. For the same compound, the “%Inh” value with ICK and in the assay with IGF1R was 0% each time.

For `CCNCC(Cc1ccccc1)NC(=O)c1cc(Br)c(-c2ccnc3[nH]ccc23)s1.Cl.Cl` (stereo not shown) [GSK1383280], the “%Inh” value with FYN is recorded as 0%; with GAK, 51%; in the assay with GCN2(Kin.Dom.2,S808G), 43%; in the assay on GRK1 it was 89%; in the assay with GRK2 it was 61%; with GRK3, 83%. In addition, the “%Inh” value came out at 0% in the assay with GRK4; 91.9% with GRK7; 0% in the assay with GSK3A; 14% with GSK3B; 88% in the assay with HASPIN; 0% with HCK. The “%Inh” value turned out to be 46% in the assay with HIPK1; 18% in the assay on HIPK2; 48% in the assay with HIPK3; 92.5% with HIPK4; 51% in the assay on HPK1; 0% with HUNK. Also, the results for the “%Inh” value in the assay on ICK and with IGF1R were 18% and 23%, respectively.

Regarding `C[C@@H](Oc1cc(-n2cnc3cc(-c4cnn(C)c4)ccc32)sc1C(N)=O)c1ccccc1Cl` [GSK580432], the “%Inh” value in the assay with FYN is recorded as 47%; with GAK, 95.3%; with GCN2(Kin.Dom.2,S808G), 99.2%; in the assay on GRK1 it was 4%; in the assay with GRK2, 38%; in the assay with GRK3 it was 0%. Also, the “%Inh” value with GRK4 was found to be 85%; with GRK7, 0%; in the assay with GSK3A it was 0%; with GSK3B, 0%; in the assay on HASPIN it was 0%; in the assay with HCK, 64%. Besides, the “%Inh” value with HIPK1 stood at 20%; in the assay with HIPK2 it was 0%; in the assay with HIPK3 it was 4%; with HIPK4, 1%; in the assay with HPK1, 91.3%; with HUNK it was 0%. Moreover, the “%Inh” value in the assay on ICK and in the assay on IGF1R was 0% in each case.

As to `CNC(=O)c1ccccc1Nc1nc(Nc2cccc(CS(C)(=O)=O)c2)ncc1C.O=CO` [GSK1520489], the “%Inh” value in the assay with FYN amounted to 98.9%; in the assay on GAK, 94.7%; in the assay on GCN2(Kin.Dom.2,S808G), 100%; in the assay with GRK1, 8%; with GRK2 it was 0%; with GRK3, 100%. In addition, the “%Inh” value in the assay with GRK4 is 85%; with GRK7, 40%; with GSK3A, 25%; in the assay with GSK3B, 34%; in the assay with HASPIN it was 52%; in the assay with HCK, 99.2%. Further, the “%Inh” value is 93.5% in the assay on HIPK1; 88% in the assay on HIPK2; 92.7% with HIPK3; 97.2% in the assay on HIPK4; 96.8% in the assay on HPK1; 0% with HUNK. In addition, the “%Inh” value in the assay on ICK worked out at 20%; in the assay with IGF1R it was 90.7%.

In the case of `O=C(NOCC1CC1)c1cc(Br)c(F)c(F)c1Nc1ccc(I)cc1Cl`, the “%Inh” value came out at 0% with FYN; 0% in the assay with GAK; 10% with GCN2(Kin.Dom.2,S808G); 30% in the assay with GRK1; 0% in the assay on GRK2; 0% in the assay with GRK3. Also, the “%Inh” value in the assay on GRK4 is given as 0%; in the assay on GRK7 it was 0%; in the assay on GSK3A, 33%; in the assay with GSK3B it was 0%; in the assay on HASPIN, 0%; in the assay on HCK it was 8%. The “%Inh” value in the assay on HIPK1 was determined as 20%; in the assay on HIPK2, 0%; in the assay with HIPK3, 0%; in the assay with HIPK4 it was 0%; in the assay on HPK1 it was 14%; in the assay on HUNK, 8%. Further, the “%Inh” value in the assay with ICK and with IGF1R was 0% throughout.

In the case of `O=C(Nc1cccc(C(F)(F)F)c1)c1cccc(Oc2ccc3nccn3n2)c1`, the “%Inh” value in the assay on FYN is given as 62%; in the assay on GAK, 0%; with GCN2(Kin.Dom.2,S808G), 0%; in the assay with GRK1, 9%; in the assay with GRK2, 0%; in the assay with GRK3, 35%. Moreover, the “%Inh” value with GRK4 was 10%; in the assay with GRK7, 0%; with GSK3A it was 0%; with GSK3B, 2%; in the assay with HASPIN it was 0%; with HCK, 52%. Also, the “%Inh” value was 0% in the assay on HIPK1; 8% in the assay with HIPK2; 20% with HIPK3; 65% with HIPK4; 0% with HPK1; 0% in the assay with HUNK. For the same compound, the “%Inh” value with ICK worked out at 31%; in the assay with IGF1R it was 20%.
